About 83,000 compounds went through this panel and 20% of them were active in at least one assay; those are over-represented in the sample as a whole.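 Method: cells in 96-well plates; compound added at one concentration; 48 h incubation; percent growth measured; values under 10 scored active.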 Unmarked numbers belong to inactive results. The source made the active and inactive calls.
Assays:
Experiment in all cases: NCI-60 one-dose screen, 48 h (100 = growth as untreated, 0 = no growth, -100 = all killed)
Settings in all cases: 10 µM unless noted
[1] = tested on: NCI-H23 lung
[2] = tested on: NCI-H226 lung
[3] = tested on: NCI-H322M lung
[4] = tested on: HOP-62 NSCLC
[5] = tested on: NCI-H460 lung
[6] = tested on: HOP-92 NSCLC
[7] = tested on: NCI-H522 lung
[8] = tested on: A549/ATCC NSCLC
[9] = tested on: 786-0 renal
[10] = tested on: COLO 205 colon
[11] = tested on: DU-145 prostate
[12] = tested on: K-562 leukemia
[13] = tested on: MALME-3M melanoma
[14] = tested on: MDA-MB-231 breast
[15] = tested on: RXF 393 renal
[16] = tested on: SF-268 CNS
[17] = tested on: SF-295 CNS
[18] = tested on: SF-539 CNS
[19] = tested on: UACC-257 melanoma
[20] = tested on: M14 melanoma

| Compound | growth [1] | growth [2] | growth [3] | growth [4] | growth [5] | growth [6] | growth [7] | growth [8] | growth [9] | growth [10] | growth [11] | growth [12] | growth [13] | growth [14] | growth [15] | growth [16] | growth [17] | growth [18] | growth [19] | growth [20] |
| --- | --- | --- | --- | --- | --- | --- | --- | --- | --- | --- | --- | --- | --- | --- | --- | --- | --- | --- | --- | --- |
| COc1ccc(-c2nc(/C=N/Nc3cc(C)nc4ccc(Cl)cc34)c(C)o2)cc1 | 42.1% | 75.6% | -92.5% (active) | 83.2% | -89.2% (active) | -84.8% (active) | -85.2% (active) | -91.6% (active) | -87.5% (active) | -72.8% (active) | -94.1% (active) | -35% (active) | -90.9% (active) | -95.9% (active) | -96.8% (active) | -71.8% (active) | -73.5% (active) | -90% (active) | 104% | -75.6% (active) |
| COc1ccc2c(c1)NC1=C(C(=O)OC1)C2c1cc(OC)c2c(c1)OCO2 (stereo not given) | 33% | 34% | 52.4% | 43.2% | 4.54% (active) | 43.8% | -13.1% (active) | 12% | 22.3% | -56.9% (active) | -20.6% (active) | 10.8% | 52.7% | 11.3% | 28% | 22.8% | 6.7% (active) | 6.15% (active) | 71.6% | 5.09% (active) |
| Cc1ccc(S(=O)(=O)n2cc(C(=O)C(=O)N3CCOCC3)c3ccccc32)cc1 | 79.4% | 82.4% | 99.2% | 84.7% | 113% | 26.6% | 75.2% | 114% | 92.4% | 112% | 109% | 86.9% | 91% | 80.2% | 110% | 97% | 94.1% | 91.2% | 98.4% | 91.4% |
| O=C1/C(=C/c2ccc([N+](=O)[O-])cc2)CN(C(=O)CCN2CCC(=NO)CC2)C/C1=C\c1ccc([N+](=O)[O-])cc1 | 0.382% (active) | 15.1% | -18.7% (active) | -21.9% (active) | -46.3% (active) | -10.4% (active) | -76.8% (active) | 21.3% | -37.1% (active) | -65.3% (active) | -8.07% (active) | 7.03% (active) | -20.3% (active) | -69.1% (active) | -76.5% (active) | -22.4% (active) | -28.6% (active) | -42.8% (active) | -4.87% (active) | -33.4% (active) |
| Cc1ccc(S(=O)(=O)n2cc(C(=O)C(=O)Nc3ccncc3)c3ccccc32)cc1 | 36.4% | 64.2% | 94.7% | 33.4% | 80.4% | 38.5% | 1.71% (active) | 73.5% | 29.5% | 107% | 22.4% | 23.8% | 48.4% | 42.9% | 9.66% (active) | 44.6% | 16.4% | 15% | 63.3% | 18.1% |
| COc1ccc(C(=O)c2cc(OC)c3c(c2)OCO3)cc1O | 30.4% | 66.9% | 51.4% | 35.5% | 8.5% (active) | 44.1% | -7.3% (active) | 24.5% | 44% | 84.9% | -2.4% (active) | 14.8% | 50.7% | 16.4% | -4.75% (active) | 27.6% | 15.5% | 6.91% (active) | 65.6% | 14.2% |
| O=c1ccn(C2CC(O)C(O)C(CO)O2)c(=O)[nH]1 (stereo not given) | 110% | 142% | 131% | 107% | 124% | 121% | 148% | 118% | 109% | 113% | 121% | 109% | 112% | 116% | 245% | 122% | 112% | 107% | 112% | 105% |
| C=C(C)[C@@H]1C[C@H](O)Cc2cc(F)ccc2N1 | 96.9% | 95.6% | 102% | 87.4% | 101% | 95.6% | 93.7% | 97.5% | 105% | 101% | 107% | 42.2% | 109% | 108% | 100% | 113% | 116% | 86.3% | 93.3% | 88.6% |
| CC(C)C1=CC2=C(C=O)C[C@@H]3[C@](C)(CCC[C@@]3(C)C(=O)OCC#CCN3CCCC3)[C@H]2CC1 | 62.2% | 75.7% | 96.2% | 84.9% | 76.8% | 45.9% | 59.9% | 67.4% | 75.2% | 86.5% | 96.3% | 30.8% | 81.8% | 89.3% | 72.6% | 86.9% | 79.7% | 63.9% | 86.6% | 75.9% |
| C=C[C@@H]1C[C@@H]2Cc3cc(Cl)ccc3N1O2 | 101% | 88.9% | 130% | 94.8% | 97.5% | 67% | 92.7% | 100% | 102% | 94.3% | 111% | 95.4% | 88% | 99.3% | 104% | 106% | 100% | 105% | 99.2% | 97.9% |
| Cn1cc(-c2cnc3ccc(NC(=O)Nc4ccc(F)c(Br)c4)cc3n2)cn1 | 32% | 16.7% | 46.3% | 0.864% (active) | 32.4% | -15.5% (active) | 8.07% (active) | 22.5% | 38.7% | 1.03% (active) | 39.4% | 11.2% | 35.9% | 23.4% | -22.3% (active) | 49.6% | -3.9% (active) | 52.9% | 47.6% | 4.13% (active) |
| CCCCCCCCCCCCCCCCCCNC(=O)[C@H]1CSC(c2ccc(OC)cc2O)N1 (stereo not given in full) | 83.3% | 90.4% | 67.5% | 63.9% | 13.4% | 66% | 65.8% | 73.8% | 82.2% | 97.1% | 22.5% | 25.7% | 96.6% | 38.1% | 32.5% | 50.6% | 93% | 66% | 88.3% | 65.3% |
| O=C(c1c[nH]c(=O)c(-c2ccccc2)c1)c1ccccc1O | 91.7% | 88.7% | 82.7% | 86.3% | 96.1% | 70.2% | 87.2% | 93.5% | 88.2% | 98.1% | 99.7% | 78.4% | 92.5% | 98.5% | 82.1% | 91.5% | 92.2% | 108% | 85.7% | 105% |

— PubChem BioAssay (NCI)
